# Reference: publication PMC4336329 (PLoS ONE, 2015)
# The campaign covered roughly 310,000 compounds. About 14,000 (4.5%) showed an effect of 50% or more. The effect is printed as a negative number. This excerpt belongs to a sample that is enriched for strong results.
# Target: human ether-à-go-go-related gene (hERG) potassium channel (human, UniProt Q12809)
# Experiment: primary screen, population patch clamp on CHO cells stably expressing hERG; higher = less effect of the substance
# 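Also: peak tail current of the secondary pulse compared with the same well before compound.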
# Chain of human ether-à-go-go-related gene (hERG) potassium channel (Q12809 whole entry, looked up): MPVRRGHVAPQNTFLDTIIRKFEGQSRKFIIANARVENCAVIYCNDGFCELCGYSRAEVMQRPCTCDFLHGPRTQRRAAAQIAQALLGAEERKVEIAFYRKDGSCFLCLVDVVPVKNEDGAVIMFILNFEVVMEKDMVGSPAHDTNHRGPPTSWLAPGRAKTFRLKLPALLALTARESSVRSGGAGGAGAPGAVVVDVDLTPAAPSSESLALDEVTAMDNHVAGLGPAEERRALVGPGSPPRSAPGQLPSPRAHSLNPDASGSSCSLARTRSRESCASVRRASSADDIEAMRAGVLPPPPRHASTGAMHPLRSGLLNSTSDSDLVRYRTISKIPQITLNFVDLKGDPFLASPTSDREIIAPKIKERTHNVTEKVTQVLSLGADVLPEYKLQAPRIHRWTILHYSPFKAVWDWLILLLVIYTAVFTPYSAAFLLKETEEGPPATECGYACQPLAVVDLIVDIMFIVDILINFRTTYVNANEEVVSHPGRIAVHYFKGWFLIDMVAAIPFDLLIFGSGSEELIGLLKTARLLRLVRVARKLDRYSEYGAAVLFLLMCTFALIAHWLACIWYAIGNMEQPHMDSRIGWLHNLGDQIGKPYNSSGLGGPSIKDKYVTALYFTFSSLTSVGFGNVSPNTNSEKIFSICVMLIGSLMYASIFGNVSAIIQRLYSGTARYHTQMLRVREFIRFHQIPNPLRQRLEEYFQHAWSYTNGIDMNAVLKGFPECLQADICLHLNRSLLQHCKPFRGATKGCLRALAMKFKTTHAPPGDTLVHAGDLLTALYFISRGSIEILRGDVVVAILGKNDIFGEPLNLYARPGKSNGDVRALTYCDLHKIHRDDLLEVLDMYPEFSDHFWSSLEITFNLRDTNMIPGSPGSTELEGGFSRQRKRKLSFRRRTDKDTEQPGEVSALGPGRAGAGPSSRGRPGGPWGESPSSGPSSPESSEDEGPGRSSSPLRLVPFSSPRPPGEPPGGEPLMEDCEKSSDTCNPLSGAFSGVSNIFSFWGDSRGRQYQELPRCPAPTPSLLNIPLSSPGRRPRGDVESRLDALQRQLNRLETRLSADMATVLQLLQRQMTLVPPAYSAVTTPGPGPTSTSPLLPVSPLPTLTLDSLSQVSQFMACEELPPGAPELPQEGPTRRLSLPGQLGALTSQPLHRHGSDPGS
row,Compound,"hERG current change (%, negative = inhibition) at 10uM [%]"
1,Cn1c(=O)cc(SCC(=O)NCCCN2CCOCC2)c2ccccc21,-2.51
2,CCOC(=O)C1CCN(S(=O)(=O)c2ccc3c(c2)CC(=O)N3C)CC1,-22
3,Cc1ccc(-n2c(SCC(=O)N3CC(=O)Nc4ccccc43)nc3ccccc3c2=O)cc1,-1.05
4,CCN(CCCNC(=O)CSc1cc(=O)n(C)c2cc(Cl)ccc12)Cc1ccccc1,-58.8
5,Cc1cc(NC(=O)c2cc3n(n2)C(C(F)(F)F)CC(c2ccco2)N3)no1 (stereo not shown),4.63
6,COc1ccc(OC)c(CN2CCN(CCc3ccccc3)C(CCO)C2)c1 (stereo not shown),-60.6
7,Cc1cccc(NC(=O)c2ccc(NCCc3ccccc3)c([N+](=O)[O-])c2)c1,6.78
8,COCCNC(=O)c1onc(CSc2ccc(F)c(F)c2)c1C(=O)NCCOC,-25.5
9,CCOC(=O)C1CCCN(CCC(=O)Nc2ccc(Br)cc2)C1.Cl (stereo not shown),-66.7
10,Cl.N=c1n(CCN2CCCC2)c2ccccc2n1CC(O)c1ccc(Cl)c(Cl)c1 (stereo not shown),-91.4
11,Cc1nc(N2CCOCC2)c2oc3ccccc3c2n1,-9.35
12,O=C(C1=C[C@H](c2ccc(C(F)(F)F)cc2)C[C@H](OCCCCO)O1)N1CCN(Cc2ccc3c(c2)OCO3)CC1,-44.1
13,C(#Cc1ccccc1)C[N+]1(CC#Cc2ccccc2)CCCCC1.[Br-],-55.8
14,O=C(CCNS(=O)(=O)c1cccc2nsnc12)NCCc1ccccc1,-4.18
15,CCOC(=O)N1CCN(C(=O)/C=C/c2ccc(OC)cc2)CC1,-17.8
16,O=C1CSC(c2ccc([N+](=O)[O-])cc2)N1C1CCCCC1 (stereo not shown),-47.4
17,O=C(C1CCCN(S(=O)(=O)c2ccc(Br)s2)C1)N1CCCCCC1 (stereo not shown),-11.8
18,CS(=O)(=O)n1nc(-c2cccnc2)nc1NCc1ccccc1,43.9
19,CC1CCN(CCCNC(=O)CN2C(=O)CSc3ccc(S(=O)(=O)N4CCOCC4)cc32)CC1,6.31
20,N#CCCn1cc(C(=O)Nc2ccc(C(=O)O)cc2)c(-c2cc3ccccc3o2)n1,10.7
21,O=C(O)COc1ccccc1/C=N/NC(=O)CN1CCN(Cc2ccccc2Cl)CC1,-0.129
22,CCO.Cc1nn(-c2ccccn2)c2c1C(c1ccsc1)C1=C(CCCC1=O)N2 (stereo not shown),-16.1
23,Cc1cn2c(=O)c(C(=O)N3CCN(c4ccccc4F)CC3)cnc2s1,-6.27
24,Cc1ccc(C(=O)N2CCCC(C(=O)c3ccc(Oc4ccccc4)cc3)C2)cn1 (stereo not shown),-41
25,Brc1ccc(OCc2ccccc2)c(CNCC2CCCO2)c1.Cl (stereo not shown),-50
